This passage reports growth inhibition, inhibition and outcome results from PubChem BioAssay.

As a reminder, the inhibition is the drop in the measured response relative to a control, in per cent.

Unmarked numbers belong to inactive results. For some assays here: Entries with a potency or affinity are not part of this list. The source made the active and inactive calls. Unless noted, the rule behind the calls is not given here.

A short description of assay [1]: antimalarial activity against Dd2 strain (AID 2302;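 active = growth inhibition above 50% at the single 2 µM test dose, taken to imply half-maximal potency below 2 µM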;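 note: 0% = DMSO untreated growth and 100% = chloroquine plus artemisinin killed control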). Particulars: P. falciparum Dd2 in RBCs, LDH growth readout, 72 h; at 2 µM; active compounds read high.
Assay [2] in a line: HepG2 cytotoxicity, primary screen, cytotoxicity control for P. falciparum antimalarial project, cell-based, ATP luminescence (AID 2303;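 active = inhibition above 50%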;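 note: 0% = DMSO wells and 100% = digitonin-killed cells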). Particulars: HepG2 viability, 24-48 h, at 10 µM, active compounds read high.
In assay [3] the target is L-lactate dehydrogenase (Plasmodium falciparum (isolate CDC / Honduras)) (UniProt Q27743). The experiment in a line: PfLDH activity inhibition – cell lysate, 3D7 strain, counter-screen for P. falciparum growth inhibition project (AID 2304).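 Note: 0% = vehicle and 100% = reference inhibitor.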 Conditions: P. falciparum 3D7 crude extract, LDH APAD/NBT absorbance; at 2 µM; active compounds read high. A general note: The purpose of a counterscreen is to sort out artefacts and off-target activity.

Assay [4] in a line: inhibition of 3D7 malaria parasite growth – strain 3D7 (AID 2306).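 Note: 0% = DMSO wells and 100% = chloroquine plus artemisinin control wells.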 Particulars: P. falciparum 3D7 erythrocytic growth, LDH absorbance, 72 h; at 2 µM; active compounds read high.
Assay [5] has as its target Calcium-dependent protein kinase 1 (Plasmodium falciparum (isolate 3D7)) (UniProt P62344). The experiment in a line: PfCDPK1 kinase inhibitors, biochemical, TCAMS library (AID 1159585; cut-off not given, nearly all actives have IC50 up to about 0.98 µM;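 note: inhibitors leave more ATP so luminescence rises with inhibition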). Particulars: recombinant PfCDPK1, Kinase-Glo ATP depletion luminescence. (In general: Kinase-Glo measures the ATP left after a reaction by luminescence.)
Assay [6] concerns the target Plasmodium falciparum protein kinase 6 (PK6, PF3D7_1337100) (UniProt Q8IDW1). The experiment in a line: PfPK6 kinase inhibitors, biochemical, TCAMS library (AID 1159586). Conditions: recombinant PfPK6, Kinase-Glo ATP depletion luminescence.
Assay [7] has as its target Protein kinase 7 (PK7), Plasmodium falciparum 3D7 (PF3D7_0213400) (UniProt Q7YTF7). The experiment in a line: inhibition of Plasmodium PK7 catalytic activity – biochemical, TCAMS antimalarial set, Kinase-Glo luminescence (AID 1159587). Conditions: recombinant PfPK7, Kinase-Glo ATP depletion luminescence.
The target in assay [8] is Calcium-dependent protein kinase 4 (Plasmodium falciparum (isolate 3D7)) (UniProt Q8IBS5). The experiment in a line: PfCDPK4 kinase inhibitors, biochemical, TCAMS library (AID 1159588; cut-off not given, nearly all actives have IC50 up to about 0.91 µM). Conditions: recombinant PfCDPK4, Kinase-Glo ATP depletion luminescence.
Chain of Calcium-dependent protein kinase 4 (Plasmodium falciparum (isolate 3D7)) (Q8IBS5 whole entry, looked up): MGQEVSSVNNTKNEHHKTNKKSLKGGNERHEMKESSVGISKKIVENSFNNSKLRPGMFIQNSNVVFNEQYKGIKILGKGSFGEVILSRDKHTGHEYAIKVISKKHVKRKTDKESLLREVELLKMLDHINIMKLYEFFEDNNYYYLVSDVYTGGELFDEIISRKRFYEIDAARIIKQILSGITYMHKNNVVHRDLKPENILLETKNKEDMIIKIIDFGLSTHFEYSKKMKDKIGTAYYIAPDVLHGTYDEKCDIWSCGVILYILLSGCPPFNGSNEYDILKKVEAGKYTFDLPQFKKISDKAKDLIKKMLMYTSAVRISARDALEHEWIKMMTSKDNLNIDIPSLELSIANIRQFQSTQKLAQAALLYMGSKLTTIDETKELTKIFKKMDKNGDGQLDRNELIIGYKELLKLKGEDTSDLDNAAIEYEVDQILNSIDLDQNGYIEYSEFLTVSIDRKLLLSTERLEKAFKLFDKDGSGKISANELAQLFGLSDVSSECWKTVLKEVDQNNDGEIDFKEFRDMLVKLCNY

Chain of Protein kinase 7 (PK7), Plasmodium falciparum 3D7 (PF3D7_0213400) (Q7YTF7 1-343): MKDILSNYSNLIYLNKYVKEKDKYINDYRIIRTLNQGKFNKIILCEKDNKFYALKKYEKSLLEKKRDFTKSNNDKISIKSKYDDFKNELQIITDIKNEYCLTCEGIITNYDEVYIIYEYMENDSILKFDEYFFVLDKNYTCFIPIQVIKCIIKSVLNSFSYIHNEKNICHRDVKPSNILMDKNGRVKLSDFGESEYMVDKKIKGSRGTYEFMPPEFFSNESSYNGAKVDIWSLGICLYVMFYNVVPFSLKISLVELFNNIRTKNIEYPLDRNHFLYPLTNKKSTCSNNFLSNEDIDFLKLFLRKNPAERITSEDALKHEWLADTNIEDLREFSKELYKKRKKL
Chain of Plasmodium falciparum protein kinase 6 (PK6, PF3D7_1337100) (Q8IDW1 1-305): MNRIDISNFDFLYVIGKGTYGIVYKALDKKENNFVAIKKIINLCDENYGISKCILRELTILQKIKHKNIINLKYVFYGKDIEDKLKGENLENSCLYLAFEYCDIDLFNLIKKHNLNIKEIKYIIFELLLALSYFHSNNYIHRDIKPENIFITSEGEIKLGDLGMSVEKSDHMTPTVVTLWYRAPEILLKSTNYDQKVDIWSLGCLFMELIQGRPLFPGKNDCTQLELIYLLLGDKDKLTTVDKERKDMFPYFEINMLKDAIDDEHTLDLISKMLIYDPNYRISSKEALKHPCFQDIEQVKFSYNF
Chain of L-lactate dehydrogenase (Plasmodium falciparum (isolate CDC / Honduras)) (Q27743 whole entry, looked up): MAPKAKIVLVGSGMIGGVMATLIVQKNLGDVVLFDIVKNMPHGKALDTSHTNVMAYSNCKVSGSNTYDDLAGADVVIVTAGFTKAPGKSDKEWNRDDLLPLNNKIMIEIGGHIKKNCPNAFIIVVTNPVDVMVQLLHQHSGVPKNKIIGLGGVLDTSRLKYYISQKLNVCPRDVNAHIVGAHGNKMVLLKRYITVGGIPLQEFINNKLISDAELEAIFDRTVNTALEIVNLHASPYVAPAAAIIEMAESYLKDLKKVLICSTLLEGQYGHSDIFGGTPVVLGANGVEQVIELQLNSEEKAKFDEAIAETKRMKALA
Chain of Calcium-dependent protein kinase 1 (Plasmodium falciparum (isolate 3D7)) (P62344 whole entry, looked up): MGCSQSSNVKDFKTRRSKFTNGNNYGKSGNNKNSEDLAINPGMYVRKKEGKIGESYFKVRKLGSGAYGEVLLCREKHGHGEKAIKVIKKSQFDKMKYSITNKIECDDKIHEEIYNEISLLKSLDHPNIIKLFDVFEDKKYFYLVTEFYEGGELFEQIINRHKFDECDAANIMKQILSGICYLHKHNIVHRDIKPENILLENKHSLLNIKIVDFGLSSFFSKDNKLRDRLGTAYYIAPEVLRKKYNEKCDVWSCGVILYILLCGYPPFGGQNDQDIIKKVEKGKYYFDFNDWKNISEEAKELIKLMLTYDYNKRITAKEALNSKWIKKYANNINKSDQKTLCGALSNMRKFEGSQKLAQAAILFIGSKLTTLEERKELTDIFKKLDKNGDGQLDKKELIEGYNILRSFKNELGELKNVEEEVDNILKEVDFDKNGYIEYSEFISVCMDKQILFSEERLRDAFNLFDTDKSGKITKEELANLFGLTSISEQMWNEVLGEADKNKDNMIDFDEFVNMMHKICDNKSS

Take `CCN(CC)CCCC(C)N=C(Nc1ccc(C#N)cc1O)Nc1ccccc1Br` (configuration not stated): the growth inhibition was -2% in assay [1] and 89% (active) in assay [4]. Besides, the inhibition in assay [2] was 4%; in assay [3] it was 2%. In addition, the result in assay [5], in assay [6], in assay [7] and in assay [8] was inactive.

Regarding `CCN1CCC(N(CCCCCCCCc2ccc(C(F)(F)F)cc2)C(=O)Cn2c(CCc3cccc(F)c3F)cc(=O)c3ccccc32)CC1`, the figures for the growth inhibition in assay [1] and in assay [4] were 65% (active) and 88% (active), respectively. Also, the inhibition in assay [2] is 89% (active); in assay [3] it was 2%. In addition, the outcome in assay [5], in assay [6], in assay [7] and in assay [8] was inactive.

Consider `COCCNC(=O)c1ccc(OC2CCN(CC(C)=Cc3ccccc3)CC2)c(Cl)c1`, for which the growth inhibition was 95% (active) in assay [1] and 94% (active) in assay [4]. In addition, the inhibition is 18% in assay [2] and 2% in assay [3]. In addition, the outcome in assay [5], in assay [6], in assay [7] and in assay [8] was inactive.

Consider `CN1CCN(CCCN(Cc2cccc(-c3cccc(CNCCc4ccccc4)c3)c2)C(=O)Nc2ccccc2)CC1`, for which the values for the growth inhibition in assay [1] and in assay [4] were 82% (active) and 97% (active), respectively. Moreover, the values for the inhibition in assay [2] and in assay [3] were 92% (active) and 0%, respectively. The result in assay [5], in assay [6], in assay [7] and in assay [8] was inactive.

For the molecule `O=[N+]([O-])c1cccc(C=NNc2nc(Nc3ccccc3)nc(Nc3ccccc3)n2)c1`, the growth inhibition is 55% (active) in assay [1] and 99% (active) in assay [4]. The inhibition in assay [2] is 10%; in assay [3], 3%. The result in assay [5], in assay [6], in assay [7] and in assay [8] was inactive.

As to `COC(=O)CCCCCOc1cc(Cc2cnc(N)nc2N)cc(OC)c1OC`, the figures for the growth inhibition in assay [1] and in assay [4] were -3% and 90% (active), respectively. The inhibition in assay [2] is -15%; in assay [3], 2%. The result in assay [5], in assay [6], in assay [7] and in assay [8] was inactive.

As for `CCc1c(CCNCCCCCCNCCc2ccc(Br)cc2)ccc(OC)c1OC`, the results for the growth inhibition in assay [1] and in assay [4] were 14% and 99% (active), respectively. In addition, the results for the inhibition in assay [2] and in assay [3] were 100% (active) and 0%, respectively. In addition, the outcome in assay [5], in assay [6], in assay [7] and in assay [8] was inactive.

Turning to `COc1cc(Cc2cnc(N)nc2N)cc(OCCCCCC(=O)O)c1OC`, the growth inhibition in assay [1] was 2%; in assay [4], 95% (active). The inhibition is -16% in assay [2] and -4% in assay [3]. Further, the outcome in assay [5], in assay [6], in assay [7] and in assay [8] was inactive.

With `CN(C)CCN(C)Cc1ccc(-c2ccc3c(Nc4ccc(Oc5ccccn5)cc4)ccnc3c2)o1`, the growth inhibition in assay [1] and in assay [4] was 100% (active) in each case. Moreover, the inhibition in assay [2] was 16%; in assay [3] it was 6%. The result in assay [5], in assay [6], in assay [7] and in assay [8] was inactive.

Regarding `Nc1c2c(nc3ccc(NC(=O)CCCCCCc4ccccc4)cc13)CCCC2`, the figures for the growth inhibition in assay [1] and in assay [4] were 90% (active) and 100% (active), respectively. The inhibition was 100% (active) in assay [2] and 4% in assay [3]. The outcome in assay [5], in assay [6], in assay [7] and in assay [8] was inactive.

Consider `CCCCCNc1nc2nc(N)nc(N)c2nc1-c1ccccc1`, for which the growth inhibition in assay [1] was -4%; in assay [4], 91% (active). Moreover, the inhibition in assay [2] is 9%; in assay [3] it was -2%. The result in assay [5], in assay [6], in assay [7] and in assay [8] was inactive.

In the case of `Cc1nc(C(C)Nc2nncc(-c3ccc(Cl)cc3)n2)cs1` (configuration not stated), the results for the growth inhibition in assay [1] and in assay [4] were 55% (active) and 91% (active), respectively. Further, the figures for the inhibition in assay [2] and in assay [3] were -15% and -2%, respectively. Also, the result in assay [5], in assay [6], in assay [7] and in assay [8] was inactive.

For the molecule `O=C(/C=C/c1ccc(Cl)c(Cl)c1)N1CCC(CCN2CCC(c3c[nH]c4ccncc34)CC2)CC1`, the growth inhibition in assay [1] was 70% (active); in assay [4], 101% (active). The inhibition is 13% in assay [2] and 2% in assay [3]. In addition, the result in assay [5], in assay [6], in assay [7] and in assay [8] was inactive.

As to `C=C[C@]1(C)C[C@@H](OC(=O)NC(=O)C2CCN(C(=O)CSc3ccccc3)CC2)[C@]2(C)[C@H](C)CC[C@]3(CCC(=O)[C@H]32)[C@@H](C)[C@@H]1O`, the growth inhibition in assay [1] is 74% (active); in assay [4], 93% (active). The inhibition in assay [2] is -3%; in assay [3], 1%. In addition, the outcome in assay [5], in assay [6], in assay [7] and in assay [8] was inactive.

Turning to `CC1(C)N=C(N)N=C(N)C1c1ccc(Cl)cc1` (configuration not stated), the growth inhibition in assay [1] is -2%; in assay [4], 96% (active). For the same molecule, the values for the inhibition in assay [2] and in assay [3] were 16% and 1%, respectively. In addition, the outcome in assay [5], in assay [6], in assay [7] and in assay [8] was inactive.

Consider `CC(C)(C(=O)Nc1ccc(C2CCC(NCC3CC3)CC2)c(Cl)c1)c1cccc(OC(F)F)c1` (configuration not stated), for which the growth inhibition in assay [1] was 23%; in assay [4], 99% (active). Further, the results for the inhibition in assay [2] and in assay [3] were 34% and -4%, respectively. For the same molecule, the outcome in assay [5], in assay [6], in assay [7] and in assay [8] was inactive.

Consider `O=C(Nc1ccc2c(ccn2C2CCCN(Cc3cc(F)cc(F)c3F)CC2)c1)c1ccco1` (configuration not stated), for which the growth inhibition in assay [1] was 94% (active); in assay [4] it was 89% (active). The inhibition in assay [2] was 7%; in assay [3], -1%. Moreover, the result in assay [5], in assay [6], in assay [7] and in assay [8] was inactive.

In the case of `COc1cccc(NC(=O)Nc2c(-c3cccc(C(F)(F)F)c3)c(C(F)(F)F)nn2C)c1`, the figures for the growth inhibition in assay [1] and in assay [4] were 30% and 93% (active), respectively. In addition, the inhibition in assay [2] was 2%; in assay [3], 7%. Besides, the result in assay [5], in assay [6], in assay [7] and in assay [8] was inactive.

As to `CCN(CC)C(=NCCCCCCN=C(NC(N)=NCc1ccc(Cl)cc1Cl)N(CC)CC)NC(N)=NCc1ccc(Cl)cc1Cl`, the growth inhibition in assay [1] was 99% (active); in assay [4] it was 102% (active). For the same molecule, the inhibition was 16% in assay [2] and -3% in assay [3]. The outcome in assay [5], in assay [6], in assay [7] and in assay [8] was inactive.
